Measured values taken from the supplement of paper PMC10127200.
Counter-ions that a name gives are not always drawn.

Experiments:
Assay in all cases: Euclidean distance of Cell Painting phenotypic profile (signed KS, 77 features) to DMSO centroid (dimensionless distance); higher = stronger phenotypic change vs DMSO (phenoactivity)
Conditions in all cases: 48 h; 5 or 10 uM (library dependent)
786-O = test system: 786-O
Outline: (§1)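 Stained cells were imaged confocally at 20X with 9 fields per well, after 48 h of exposure to library compounds at 10 or 5 uM (set by library; 0.1% DMSO final). The cells were five cancer lines and a healthy fibroblast line. From the images, Harmony extracted 77 features, each expressed as a signed Kolmogorov-Smirnov statistic relative to same-plate vehicle wells. Phenoactivity is measured as Euclidean distance to the median vehicle profile, using plate-position-corrected, correlation-weighted profiles averaged across replicates at the top dose.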

A549 = test system: A549
Outline: as §1

DU145 = test system: DU145
Outline: as §1

FB = test system: FB
Outline: as §1

HEPG2 = test system: HEPG2
Outline: as §1

OVCAR4 = test system: OVCAR4
Outline: as §1

Structure (SMILES)	Euclidean distance (786-O)	Euclidean distance (A549)	Euclidean distance (DU145)	Euclidean distance (FB)	Euclidean distance (HEPG2)	Euclidean distance (OVCAR4)
C=CN1CCCC1=O.II [Povidone iodine]	0.772	0.725	0.784	1.19	1.94	1.05
CN1CCC(C(=O)c2cccc(NC(=O)c3c(F)cc(F)cc3F)n2)CC1 [Lasmiditan succinate]	1.46	0.669	1.83	0.918	0.782	1.39
CNC1CC(N)C(O)C(OC2OC(CO)C(O)C3OC4(OC(C(N)CO)C(O)C(O)C4O)OC23)C1O (configuration not stated) [Hygromycin B]	1.63	1.19	1.02	2.53	1.3	1.24
NC[C@H](CC(=O)O)c1ccc(Cl)cc1 [(R)-baclofen]	1.58	1.05	0.675	1.01	0.87	1.1
CN1[C@@H]2CC[C@H]1C[C@@H](OC(=O)C(CO)c1ccccc1)C2 (some centres not stated) [Atropine sulfate]	0.994	0.9	0.824	0.898	0.473	1.38
Cc1ccc(-n2nccn2)c(C(=O)N2CCN(c3nc4cc(Cl)ccc4o3)CC[C@H]2C)c1 [Suvorexant (MK-4305)]	0.574	1.02	0.945	0.9	2.25	0.979
C[N+]1(C)[C@@H]2C[C@@H](OC(=O)[C@H](CO)c3ccccc3)C[C@H]1[C@@H]1O[C@@H]12 [Methscopolamine]	0.909	0.693	0.721	0.773	0.666	1.04
C=C(C)[C@@H]1[C@H]2OC(=O)[C@@H]1[C@]1(O)C[C@H]3O[C@]34C(=O)O[C@H]2[C@]14C [Picrotoxinin]	1.37	1.86	0.846	0.954	0.815	1.26
Cc1ncc(CNC(=O)N(CCCl)N=O)c(N)n1 [Nimustine Hydrochloride]	1.62	0.894	0.692	0.831	0.722	0.918
CC[C@H](C)[C@H]1O[C@]2(C=C[C@@H]1C)C[C@@H]1C[C@@H](C/C=C(\C)[C@@H](O[C@H]3C[C@H](OC)[C@@H](O[C@H]4C[C@H](OC)[C@@H](O)[C@H](C)O4)[C@H](C)O3)[C@@H](C)/C=C/C=C3\CO[C@@H]4[C@H](O)C(C)=C[C@@H](C(=O)O1)[C@]34O)O2.CO[C@H]1C[C@H](O[C@H]2[C@H](C)O[C@@H](O[C@@H]3/C(C)=C/C[C@@H]4C[C@@H](C[C@]5(C=C[C@H](C)[C@@H](C(C)C)O5)O4)OC(=O)[C@@H]4C=C(C)[C@@H](O)[C@H]5OC/C(=C\C=C\[C@@H]3C)[C@]54O)C[C@@H]2OC)O[C@@H](C)[C@@H]1O [Avermectin B1]	1.43	2.77	1.59	1.1	1.38	1.76
CCC1(c2cccc(O)c2)CCCCN(C)C1 (configuration not stated) [Meptazinol HCl]	1.46	1.09	0.6	0.726	0.404	0.921
C=CCN1C[C@H](C(=O)N(CCCN(C)C)C(=O)NCC)C[C@@H]2c3cccc4[nH]cc(c34)C[C@H]21 [Cabergoline]	1.45	0.993	1.12	1.34	0.928	1.3
CN1[C@@H]2C[C@@H](OC(=O)[C@H](CO)c3ccccc3)C[C@H]1[C@@H]1O[C@@H]12 [Scopolamine HBr]	1.07	0.645	0.406	0.816	0.391	1.01
CC(C)N(CCNC(=O)CN1CCCC1=O)C(C)C [Pramiracetam]	1.35	1.08	0.543	0.932	0.534	0.853
CN(C)Cc1c[nH]c2ccccc12 [Gramine]	1.2	0.885	1.29	0.772	0.674	1.45
CN(C)NC(=O)CCC(=O)O [Daminozide]	0.626	0.507	0.706	0.873	0.742	1.16
CN(C)C(=O)Oc1cccc([N+](C)(C)C)c1 [Neostigmine Bromide]	1.45	0.931	0.914	0.963	0.858	1.53
NC(=O)CN1CC(O)CC1=O (configuration not stated) [Oxiracetam]	1.07	0.677	0.989	1.39	0.778	0.764
CN[C@@H]1[C@@H](O)[C@@H](O[C@@H]2[C@@H](O)[C@H](O[C@H]3O[C@H]([C@@H](C)O)[C@@H](O)[C@H](O)[C@H]3N)[C@@H](N)C[C@H]2N)OC[C@]1(C)O [Geneticin (G418 Sulfate)]	1.73	0.917	1.4	1.24	1.23	1.53
COc1ccc2c(c1)[C@]13CCCC[C@@H]1[C@H](C2)N(C)CC3 [Dextromethorphan hydrobromide hydrate]	1.3	1.32	0.854	1.76	1.11	1.39
Cc1ccc2c(c1)[C@]13CCCC[C@@H]1[C@H](C2)N(C)CC3 [Dimemorfan phosphate]	1.28	1.25	1.36	3.6	2.34	1.19
CC[N+](C)(CC)CCOC(=O)C(O)(c1ccccc1)c1ccccc1 [Methylbenactyzine Bromide]	0.693	0.883	0.575	0.967	0.532	1.45
